Compound activity as filed in PubChem BioAssay.
In the library only some 5.4% were active in any assay of this set; here they are far more common.
RORgamma inh – qHTS for inhibitors of ROR gamma transcriptional activity. Potency, µM (highest dose often 53.6 µM), for inactives: top-dose activity change, negative = inhibition, actives largely listed as inhibitors. Drosophila S2 Gal4-RORgamma UAS-luciferase reporter, 20 h. 310,000 tested, 5.4% active. Nuclear receptor ROR-gamma (Mus musculus), P51450; further: potency means the concentration at half of the fitted maximal effect; on the % scale 0 is the no-effect control and ±100 the full control effect; nearly all actives have a fitted effect of over 60% in size
Target sequence (P51450 whole entry, looked up, the tested form may be a part): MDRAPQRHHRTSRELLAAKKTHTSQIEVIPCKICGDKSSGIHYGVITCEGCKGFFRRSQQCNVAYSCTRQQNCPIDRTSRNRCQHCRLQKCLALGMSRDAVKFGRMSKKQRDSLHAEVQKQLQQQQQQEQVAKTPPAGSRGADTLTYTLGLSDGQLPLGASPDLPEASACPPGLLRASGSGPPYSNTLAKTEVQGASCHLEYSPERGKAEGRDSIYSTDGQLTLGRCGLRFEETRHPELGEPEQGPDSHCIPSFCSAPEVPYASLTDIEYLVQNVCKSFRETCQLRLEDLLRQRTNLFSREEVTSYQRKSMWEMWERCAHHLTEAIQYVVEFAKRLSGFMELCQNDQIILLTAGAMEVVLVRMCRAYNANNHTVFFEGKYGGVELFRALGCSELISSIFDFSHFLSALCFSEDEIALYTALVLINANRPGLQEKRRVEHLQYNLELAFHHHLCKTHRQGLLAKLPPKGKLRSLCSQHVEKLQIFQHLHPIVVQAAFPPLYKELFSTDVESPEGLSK
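Schneider cells (Drosophila), stable Gal4 DBD–ROR gamma + UAS-luc; 1 hr cmpd preincubation; Cu2+ induction 700 uM final; 20 hr ambient; luminescence.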
Six1-Eya2 inh – qHTS Assay for Inhibitors of the Six1/Eya2 Interaction; AlphaScreen GST-Six1/His-Eya2 binding, biochemical; stronger effect = lower value; Homeobox protein SIX1 (Homo sapiens) + Protein phosphatase EYA2 (Homo sapiens), …; 360,000 tested, 0.56% active; activity change, % (no concentration beside the values); AID 651725, 2012; in the data active means activity change below about -65%; inconclusive means mostly about -30% to -63%; further: on the % scale 0 is the no-effect control and ±100 the full control effect
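AlphaScreen luminescence read after one hour at 37 °C in darkness. Pin-transferred compounds met GST-Six1 and His-Eya2 protein (5X stock 250 nM/500 nM) plus glutathione donor and Ni-chelate acceptor beads (5X, 50 ug/mL).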
CtBP-E1A inh – qHTS Assay for Inhibitors of the CtBP/E1A Interaction; AlphaScreen GST-E1A/His-CtBP binding, 1536-well; stronger effect = lower value; 340,000 tested, 0.49% active; AID 651724, 2012; activity change, % (test concentration not listed); CtBP / adenovirus E1A interaction (AlphaScreen); in the data active means activity change below about -65%; inconclusive means mostly about -30% to -63%; further: on the % scale 0 is the no-effect control and ±100 the full control effect
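GST-E1A and His-tagged CtBP (125 nM each as 5X stock) were preincubated with pin-transferred compound for 2 h at 37 °C in the dark, then glutathione donor and nickel acceptor beads were added for 1 h before AlphaScreen reading.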
Gal4-VP16 FLuc – VP16 counterscreen qHTS for inhibitors of ROR gamma transcriptional activity. Drosophila S2 Gal4-VP16 UAS-luciferase, luminescence, 20 h. Potency, µM (titrated, usually from 53.6 µM), without a hit: top-dose activity, negative = inhibition, actives largely listed as inhibitors. 310,000 tested, 3.5% active. AID 2546, 2010;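 further: Gal4-VP16 expression switched on by copper sulfate through the metallothionein promoter; potency means the concentration at half of the fitted maximal effect; on the % scale 0 is the no-effect control and ±100 the full control effect; nearly all actives have a fitted effect of over 50% in size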
p53 reactivation – qHTS assay for re-activators of p53 using a Luc reporter; H1299 p53-A138V BP100-luciferase reporter, luminescence, 24 h; Potency, µM (top dose mostly 92.2 µM), for inactives: at the top dose activity change, positive = activation, hits mostly activators; 320,000 tested, 0.063% active; AID 504706, 2011; further: potency means the concentration at half of the fitted maximal effect; % of control where 0% means no effect; nearly all actives have a fitted effect of over 45% in size
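p53-null H1299 cells stably carrying temperature-sensitive p53-A138V and a BP100-luciferase reporter were pinned with compounds (4-point, 1:5 series) and held 24 hrs at 37 deg C. Luminescence was read 10 min after detection reagent.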
The depositor's hits bear a star; ? = inconclusive; . = no result given; [ ] = another dose, or the depositor's remark. Unless noted, the call rests on the fitted dose curve; in most records, active means well fitted curve in the direction sought with a large enough effect; inconclusive means small, poorly fitted or top-dose-only effect, or another doubt; inactive means no such curve, though single readings can be large; an effect the other way counts as inactive or inconclusive.

SMILES | RORgamma inh | Six1-Eya2 inh | CtBP-E1A inh | Gal4-VP16 FLuc | p53 reactivation
CCOC(=O)c1c(C)oc2c1c(C=NCc1ccccn1)c(O)c1ccccc12 | 6.3µM* | -75* | -1 | ? | -30%
O=C(N/N=C1\CC2CC=CC12)c1ccc(Br)cc1 (stereo unspecified) | 11µM* | 3 | 7 | 0% | 1%
COC(=O)CCC(C)C1CCC2C3CCC4CC(O)CCC4(C)C3CC(O)C12C (stereo unspecified) | . | 2 | 4 | . | .
CCn1cc(C2=NC(CCSC)CO2)c2ccccc21 (stereo unspecified) | 7.9µM* | -10 | -1 | ? | 10%
O=C(COc1ccc2ccccc2c1)NNC(=O)c1cnccn1 | ? | -22 | -16 | -15% | 6%
CCOC(=O)C1(CC2CCCCO2)CCN(Cc2cc(F)ccc2-n2cccn2)CC1 (stereo unspecified) | 15% | 1 | -1 | 15% | 6%
Cc1[nH]nc(-c2ccc(OCc3cnn(-c4ccccc4)c3)cc2O)c1Oc1ccccc1F | 6.3µM* | -3 | -3 | 10µM* | -16%
O=C(NCc1ccccc1)c1ccc(/C=N/O)nc1 | 5µM* | ? | -20 | 2% | -5%
Fc1ccc(/C=N/NC(=S)Nc2ccc(Cl)cc2Cl)cc1 | ? | -5 | 3 | ? | 2%
COc1ccccc1NC(=S)NC(=O)Cc1ccc(Cl)cc1 | 7.1µM* | 8 | 0 | 4.5µM* | .
CCN(CC(=O)Nc1sc2c(c1C#N)CCC(C)C2)Cc1nc2ccccc2c(=O)[nH]1 (stereo unspecified) | 2.5µM* | 4 | 1 | ? | -3%
O=C(NC(=S)Nc1ccccc1[N+](=O)[O-])c1cncc(Br)c1 | 7.1µM* | -11 | . | 5.6µM* | .
COc1ccc(CCNC(=O)CC(c2ccccc2)c2cccc(C)c2O)cc1OC (stereo unspecified) | 31% | -12 | 0 | -7% | -2%
Cc1sc2ncnc(N3CCC(C(=O)NNC(=O)COc4ccc(Cl)cc4)CC3)c2c1C | . | -21 | . | . | .
Oc1ccc(CN2CCc3ccccc3C2)c2cccnc12 | 1µM* | -94* | -95* | ? | .
CCc1ccc(C(=O)/C=C/Nc2ccc(S(=O)(=O)Nc3onc(C)c3C)cc2)cc1 | ? | -21 | -20 | 16µM* | 25%
Cc1nn(C)c(C(=O)NC(=S)Nc2ccccc2O)c1Cl | 2µM* | -5 | -7 | 3.2µM* | 8%
Cc1ccc(NC(=O)NC2CCCCC2)c(C)c1 | 14% | -5 | -1 | 10% | 17%
Cc1cc(=O)[nH]c(Nc2cccc(Cl)c2C)n1 | 24% | -1 | 4 | 0% | 2%
Cc1ccc(N2C(=O)CC(Sc3nccc(C)n3)C2=O)cc1 (stereo unspecified) | 18µM* | 2 | 10 | ? | -5%
COc1cc2ccccc2cc1C(=O)Nc1ccc(N2CCN(C(=O)C(C)C)CC2)cc1 | 27% | 0 | . | ? | -3%
NC1=NS(=O)(=O)NC1c1ccc(F)cc1 (stereo unspecified) | 8% | 3 | 7 | 3% | -5%
CCCc1nc2ccccc2c(=O)n1/N=C/c1c(C)[nH]n(-c2ccc(C)cc2)c1=O | 13µM* | -1 | ? | ? | 14%
CN(CCO)CCC(=O)NC1(C)CS(=O)(=O)CC1S(=O)(=O)O (stereo unspecified) | -17% | 3 | 1 | -1% | -2%
COc1cccc(-n2nnnc2SCC(=O)Nc2nc3c(s2)CCCC3)c1 | 3.2µM* | -10 | -6 | 8.9µM* | ?
SMILES | RORgamma inh | Six1-Eya2 inh | CtBP-E1A inh | Gal4-VP16 FLuc | p53 reactivation
COc1cc(C(CCN2CCOCC2)c2c(OC)cc(OC)c3c2OC(=O)CC3c2ccc(N(C)C)cc2)cc(OC)c1OC (stereo unspecified) | -10% | ? | ? | -5% | -3%
CS(=O)(=O)c1nc(-c2ccccc2)cc(-c2ccccc2)c1C#N | 10µM* | 0 | 8 | ? | -12%
COc1ccc(-c2ccc(NS(=O)(=O)c3cc([N+](=O)[O-])c(C)c([N+](=O)[O-])c3)cc2)nn1 | 13% | -8 | . | 6% | 1%
CCOc1ccc(CNC(=S)NCc2ccc(OCC)cc2)cc1 | 10µM* | 21 | 16 | ? | -5%
COc1cc(OC)cc(-c2nnc(NC(=O)c3ccc4c(c3)OCCO4)o2)c1 | 0.32µM* | -1 | . | 0.63µM* | 11%
O=C(/C=C/Nc1ccccc1)c1ccccc1 | -6% | 0 | 5 | 5% | .
CCN1C(=O)c2ccc(C(=O)Nc3c(C)cc(C)cc3C)cc2C1=O | -11% | 0 | 5 | -8% | ?
COCCNC(=O)CSc1nc2ccc(N3CCOCC3)cc2c(=O)n1Cc1ccc(OC)cc1 | 10µM* | -6 | -16 | 14µM* | 3%
Cc1ccc(S(=O)(=O)Nc2ccc(C(OC(=O)c3ccccc3[N+](=O)[O-])(C(F)(F)F)C(F)(F)F)cc2)cc1 | -7% | -3 | 18 | -3% | 8%
COc1ccc(NCc2nc3ccccc3n2CCOc2ccc(C)cc2)cc1 | 20µM* | ? | -16 | ? | 17%
O=C(NC(=S)N1CCN(Cc2ccccc2)CC1)c1cccnc1 | 0.89µM* | 0 | 4 | 2.5µM* | -2%
c1ccc2sc(SSc3nc4ccccc4s3)nc2c1 | 13µM* | . | . | ? | .
CCC(=O)Nc1nnc(SCC(=O)Nc2cccc(Cl)c2)s1 | -15% | 3 | 0 | -2% | 8%
COc1ccc(Nc2cccc3ccccc23)cc1 | . | -1 | 3 | . | ?
O=C(c1ccc(-n2cncn2)c([N+](=O)[O-])c1)N1CCN(S(=O)(=O)c2ccccc2F)CC1 | . | 4 | 11 | . | 24%
Oc1cc(CNC2CCCCC2)c(O)cc1CNC1CCCCC1 | . | -7 | -12 | . | .
NS(=O)(=O)c1ccc(CNC(=O)c2sccc2-c2ccccc2)cc1 | -8% | 1 | -1 | 6% | -1%
COc1ccccc1C(=O)NNC(=O)c1csc(N2CCOCC2)n1 | . | 4 | 4 | . | 5%
O=c1c2nnn(-c3ccc(Br)cc3)c2ncn1Cc1ccccn1 | -27% | -16 | 13 | -2% | -3%
CCOC(=O)[C@@H]1[C@H]2COc3ccccc3[C@H]2N2C(=O)N(c3ccc(Br)cc3)C(=O)[C@]12C | . | 1 | 6 | . | -3%
COc1ccc(OCC(O)CNC(=O)c2c(-c3ccccc3)noc2C)cc1 (stereo unspecified) | 7% | 3 | 9 | -8% | 1%
CCOc1ccc(N(CC(=O)NC2CCCC2)C(=O)CSc2nnc(COc3ccccc3)o2)cc1 | -5% | -4 | 4 | 8% | -1%
CCc1[nH]nc2c1C(c1ccc(Br)s1)C(C#N)=C(N)O2 (stereo unspecified) | 11µM* | 0 | 2 | ? | 4%
CC1=NN(c2nc(-c3ccc(Cl)cc3)cs2)C(=O)C1 | 10µM* | 5 | 12 | ? | 10%
C/C(=N\NC(=O)Cc1ccc(Cl)cc1)c1ccc(F)cc1 | ? | 4 | . | -7% | .
